High-throughput results (PubChem)
This is a sample that favours compounds with a hit; in the whole collection about 3.6% have one here.
Anthrax LF inh2: anthrax lethal factor protease inhibition; P15917; multiplex microsphere protease cleavage assay, LF; inhibition, % at 10 µM; 0.12% of 360,000 active; note: plate controls were buffer without enzyme for full effect and enzyme alone for no effect
Target sequence (P15917 whole entry, looked up): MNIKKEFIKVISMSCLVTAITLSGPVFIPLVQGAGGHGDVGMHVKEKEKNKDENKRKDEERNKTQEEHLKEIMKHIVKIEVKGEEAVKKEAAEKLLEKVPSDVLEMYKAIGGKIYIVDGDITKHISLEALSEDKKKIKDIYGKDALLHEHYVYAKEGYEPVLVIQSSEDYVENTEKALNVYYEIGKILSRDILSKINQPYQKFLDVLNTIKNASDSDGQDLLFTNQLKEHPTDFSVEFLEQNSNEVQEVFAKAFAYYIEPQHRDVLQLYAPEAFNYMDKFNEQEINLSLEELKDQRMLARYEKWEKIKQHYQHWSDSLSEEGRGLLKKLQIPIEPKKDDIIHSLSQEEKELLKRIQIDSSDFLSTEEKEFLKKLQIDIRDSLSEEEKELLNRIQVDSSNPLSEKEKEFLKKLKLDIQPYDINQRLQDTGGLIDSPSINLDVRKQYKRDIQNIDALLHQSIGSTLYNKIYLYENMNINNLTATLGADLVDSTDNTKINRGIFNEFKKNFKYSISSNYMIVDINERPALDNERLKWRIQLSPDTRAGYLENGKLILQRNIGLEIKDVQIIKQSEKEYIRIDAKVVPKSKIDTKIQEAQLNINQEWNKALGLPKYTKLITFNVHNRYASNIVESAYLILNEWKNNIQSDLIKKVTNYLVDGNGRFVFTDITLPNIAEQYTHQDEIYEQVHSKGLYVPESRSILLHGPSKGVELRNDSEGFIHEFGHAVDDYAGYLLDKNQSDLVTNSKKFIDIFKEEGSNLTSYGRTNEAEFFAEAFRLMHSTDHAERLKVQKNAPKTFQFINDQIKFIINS
BoNT A protease: blocks Botulinum neurotoxin A light chain protease; inhibition, % at 10 µM; multiplex microsphere protease substrate cleavage, flow cytometry; 0.17% of 360,000 active; note: plate controls were buffer without enzyme for full effect and enzyme alone for no effect
Bead autofluor: compound fluorescence in toxin protease inhibitor counterscreen; AID 624483; compound autofluorescence counterscreen, microsphere flow cytometry; hits give high values; fluorescence intensity (no concentration beside the values); 3.1% of 360,000 active; in the data active = fluorescence intensity above about 16000; inconclusive = no clear call, values can overlap the other calls
BoNT F protease: blocks Botulinum neurotoxin F light chain protease | AID 588497 | inhibition, % at 10 µM | 0.22% of 360,000 active | Multiplex microsphere protease cleavage assay, flow cytometry; in the data active = inhibition above about 35%, passing the limit was not always enough; inconclusive = no clear call, values can overlap the other calls; note: plate controls were buffer without enzyme for full effect and enzyme alone for no effect
BJeLR lethal: BJeLR cell viability loss | AID 1554 | BJeLR (HRASV12) viability, CellTiter-Glo ATP luminescence, 48 h | inhibition, % (concentration not given with the values) | 0.17% of 300,000 active; in the data active = inhibition above about 50%; inconclusive = no clear call, values can overlap the other calls
3CLpro inhibitor: SARS-CoV 3CLpro protease inhibition; recombinant SARS-CoV 3CLpro, quenched FRET peptide cleavage; P0C6X7; 0.14% of 290,000 active; inhibition, % at 6 µM; in the data active = inhibition above about 12%
* marks the source's active call; other numbers are inactive results; ? = inconclusive; . = not tested or not shown. Cut-off read from the data, not from the text of the source, unless noted: active = inhibition above about 30%; inconclusive = no clear call, values can overlap the other calls; inactive = below that.

SMILES | Anthrax LF inh2 | BoNT A protease | Bead autofluor | BoNT F protease | BJeLR lethal | 3CLpro inhibitor
Cc1cccc(Cn2c(-c3ccc[nH]c3=O)nc3ccccc32)c1 | -7 | -1 | 3298 | 29 | 18 | 4
COc1ccccc1NC(=O)CSc1nnc(CC(=O)Nc2cccc(C(F)(F)F)c2)n1C | -1 | -3 | 20559* | -5 | 0 | 4
COc1ccc(-c2nnc3c4ccccc4c(C)nn23)cc1 | -2 | -1 | 22622* | -1 | 0 | -1
CCOCc1nnc(NC(=O)c2cc(Cl)ccc2OC)s1 | -5 | 0 | 3541 | -1 | 2 | 1
CCOC(=O)c1sc2nc(CC(=O)OC)nc(NCc3ccc(F)cc3)c2c1C | -3 | -3 | 16799* | -3 | 10 | 0
COc1ccccc1N1CCN(Cc2ccccc2F)CC1 | 7 | 0 | 5507 | -6 | 5 | -2
COc1cccc(CNC(=O)CCN2C(=O)[C@@H]3Cc4ccccc4CN3C2=O)c1 | -3 | 2 | 5059 | 3 | -4 | -6
Cc1ccc(S(=O)(=O)NCCOc2nc(N3CCOCC3)nc(N3CCOCC3)n2)cc1 | 4 | 2 | 21551* | 5 | -1 | -4
CCOC(=O)c1c(C)oc2cc3c(C(=O)OCC)c(C)oc3cc12 | . | . | . | . | . | 3
Cc1ccc(S(=O)(=O)NC(CC(=O)OCc2ccccc2)C(=O)OCc2ccccc2)cc1 (configuration not stated) | -4 | 0 | 3691 | -5 | . | .
COc1ccc(NCC(=O)Nc2ccccc2C#N)cc1Cl | -8 | 2 | 21530* | 5 | -6 | 2
Cc1ccc(C2CC(=O)Nc3sc(C(N)=O)c(N)c32)cc1 (configuration not stated) | -1 | 1 | 21762* | 0 | 11 | 2
CC1CC(NC(=O)C2(C)CC2(Cl)Cl)CC(C)(C)C1 (configuration not stated) | -15 | 5 | 20800* | 6 | 10 | 5
OC(c1ccccc1)c1nc(-c2cncnc2)cs1 (configuration not stated) | -1 | 0 | 3405 | -2 | . | .
COc1cc(Cl)cc(C2NC(=O)NC(C)=C2C(C)=O)c1OCC(=O)O (configuration not stated) | -4 | -3 | 16937* | -4 | 0 | -2
c1ccc(CCn2c(C3CC3)nc3ccccc32)cc1 | 0 | 0 | 16345* | -5 | -2 | -2
CCCCn1c(SCC(=O)Nc2nnc(CC)s2)nc2c1c(=O)n(C)c(=O)n2C | -3 | ? | 21466* | 4 | 30 | 3
CCC(C)[C@H](NC(=O)NCC1CCCO1)C(=O)OC (some centres not stated) | -1 | -5 | 24826* | -5 | 18 | 2
O=[N+]([O-])c1ccc2nnn(O)c2c1 | 0 | 0 | 2319 | -3 | -14 | -1
CC1(C)OC(=O)C(=NNc2ccc(Br)cc2)C(=O)O1 | 1 | 0 | 2251 | 3 | -1 | 2
COc1ccc(CNC(=O)C2CCN(C(=O)c3csc(Nc4ccc(C)cc4)n3)CC2)cc1 | -8 | -3 | 3188 | -22 | -5 | 2
c1cc(-c2cc3nc(NC4CCCCC4)ccn3n2)ccc1OCCN1CCOCC1 | -4 | 1 | 4049 | -3 | . | .
Cn1c2ccc(F)cc2c2ncn(CCCN(CCO)CCO)c(=O)c21 | -4 | -2 | 21356* | -1 | -13 | 5
Cc1nc2ccccc2n1S(=O)(=O)c1cc(C(=O)O)ccc1Cl | -6 | -4 | 3763 | -11 | 9 | -1
O=C(N/N=C/c1ccc([N+](=O)[O-])o1)c1cc2c(ccc3ccccc32)o1 | -1 | 0 | 4183 | 0 | . | 4
SMILES | Anthrax LF inh2 | BoNT A protease | Bead autofluor | BoNT F protease | BJeLR lethal | 3CLpro inhibitor
Cc1cc(=O)[nH]c(SCC(=O)N2CCCc3ccccc32)n1 | 3 | 1 | 12890 | 5 | 1 | 3
CNC(=O)COC(=O)c1nc(-n2nc(C)cc2C)ccc1Cl | 0 | -1 | 24164* | -3 | -1 | 3
O=C(COc1ccccc1F)NNC(=O)Cc1ccc(S(=O)(=O)N2CCOCC2)s1 | -2 | 0 | ? | ? | -1 | .
COc1cccc(/C=N/Nc2ncnc3scc(-c4ccccc4)c23)c1OC | 0 | 2 | 21674* | -2 | -14 | 4
O=C(Nc1ccc(F)c(Cl)c1)Nc1ccc(Cl)cn1 | -2 | -1 | 2545 | -7 | 1 | -2
Cc1ccc(NC(=O)NCCCN2CCCC2=O)cc1 | -2 | 2 | 22287* | 1 | -7 | 0
CS(=O)(=O)N(CC(=O)NCc1ccco1)c1ccc(OCc2ccccc2)cc1 | -11 | -1 | 4569 | 0 | 0 | 5
CCOC(=O)c1ccc(S(=O)(=O)N2CCN(CC(O)COc3cccc(C(C)=O)c3)CC2)cc1 (configuration not stated) | -2 | 1 | 3773 | 4 | -3 | 0
O=c1n(S(=O)(=O)c2cccc3cccnc23)c2ccccc2n1S(=O)(=O)c1cccc2cccnc12 | -1 | 7 | 20693* | 8 | 4 | 5
COc1cc2c(-c3ccccc3)c(C)oc2cc1/C=N/NC(N)=S | -4 | -1 | 3733 | ? | 9 | .
COc1ccc2c(c1)C1=NN(/C(C)=C\C(C)=O)C(c3ccccc3)C1CC2 (configuration not stated) | 6 | 3 | 21972* | -4 | 0 | -1
CCc1ccc2c(c1)C(c1cccs1)=NNC(c1cccnc1)=N2 | -3 | ? | 19854* | 2 | 3 | -2
COc1ccc(NC(=O)c2ccc(-n3cccn3)nc2)cc1 | -2 | 2 | 22260* | 6 | 14 | 2
O=S(=O)(c1ccc2c(c1)OCCO2)N1CCC(c2nc3ccc(Cl)cc3[nH]2)CC1 | 3 | 4 | 15046 | 4 | 0 | -2
Cc1cc(C=C(C#N)C#N)ccc1N1CCCC1 | 21 | 50* | 3451 | 14 | 1 | 0
O=C(CCc1ccc(S(=O)(=O)NCCc2ccccc2)cc1)N1CCN(Cc2ccc3c(c2)OCO3)CC1 | -5 | 1 | 21187* | 0 | 2 | -1
Cc1cc(C)cc(C(=O)N2CC(C)OC(C)C2)c1 (configuration not stated) | 0 | ? | 22829* | -1 | -9 | 5
COc1ccc(Cl)cc1CC1(C)C(=O)Nc2ccc(S(=O)(=O)NC3CCCCC3)cc21 (configuration not stated) | 0 | 0 | 3811 | -10 | . | .
CC1CCCCC1NC(=O)c1cn(C)c2ccc(S(=O)(=O)N3CCCC3)cc2c1=O (configuration not stated) | -2 | ? | 20217* | -3 | -9 | -7
CCCCC(=NCCO)C1=C(O)C(C(=O)OC)C(C)(C)CC1=O (configuration not stated) | -3 | 0 | 2421 | -4 | 0 | 2
COC(=O)c1ccc(CS(=O)(=O)c2ccccc2C)o1 | -2 | ? | 23513* | 1 | -2 | -3
COc1cc(C2C(=O)N(C3CCCC3)CC(=O)N2Cc2ccco2)ccc1OC(C)C (configuration not stated) | -2 | 5 | 21363* | 5 | 3 | 3
CCOC(=O)c1cnc(SC2CC(=O)N(c3ccc(C)cc3)C2=O)nc1N (configuration not stated) | 0 | -2 | 24081* | -5 | 4 | 1
COc1ccccc1CNC(=O)Nc1nc(C(N)CCc2ccccc2)cs1 (configuration not stated) | -2 | 0 | 3873 | -13 | . | .
Cc1cccc(C)c1NC(=O)NC1(C(=O)NCc2ccncc2)CCCCC1 | 1 | -2 | 2990 | 2 | -5 | -6
COc1ccc(S(=O)(=O)Nc2ccccc2SC)cc1C | -1 | -1 | 23520* | -1 | 4 | 0
